Luc counter = blocks Kinase-Glo luciferase, a counter-screen artifact; AID 1379; Potency, µM (series often up to 38.3 µM), without a hit: at the highest dose activity change, negative = inhibition, hits mostly inhibitors; Kinase-Glo luciferase, ATP luminescence, 8 min; hit rate 0.28% among 200,000; note: % is set by controls: 0 for no effect and ±100 for the full control effect; nearly all actives have a fitted effect of over 60% in size
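Kinase-Glo luciferase light output from ATP and luciferin was measured with 10 uM ATP, within the enzyme's linear range. Buffer: 50 mM imidazole pH 7.2, 50 mM KCl, 7 mM MgCl2, 0.01% Tween 20, 0.05% BSA; luminescence read after 8 min at ambient temperature.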
Rab9 prom act = activators of Rab9 promoter. Huh7 Rab9 promoter-luciferase reporter, luminescence, 24 h. Potency, µM (titrated, usually from 9.22 µM), for inactives: at the top dose activation, negative = inhibition, most hits filed as activators. hit rate 2.8% among 320,000; note: % of control where 0% means no effect; nearly all actives have a fitted effect of over 60% in size
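Stable Rab9-luc Huh7, 1500 cells/well, 2 h settle; cmpd in DMSO, 24 h, 37 °C/5% CO2; luciferase reagent 10 min RT; luminescence.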
ELG1 genotoxic = inducers of genotoxicity in HEK293T ELG1-luciferase cells. HEK293T ELG1-luciferase reporter, luminescence, 16 h. Potency, µM (highest dose often 46 µM), for inactives: at the top dose activity change, positive = activation, usual class: activators. hit rate 1.3% among 330,000; note: % of control where 0% means no effect; nearly all actives have a fitted effect of over 60% in size
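HEK293T cells expressing luciferase-tagged ELG1 were treated with compound or DMSO for 16 hr at 37°C. Luciferase activity was then read after 30 min with ONE-Glo at room temperature; rising signal flags genetic stress.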
SMN2 splice up = SMN2 splice variant enhancement | HEK293 SMN2-luciferase splicing reporter, luminescence, 30-36 h | Potency, µM (titrated, usually from 46.1 µM), for inactives: top-dose activity change, positive = activation, hits mostly activators | hit rate 2.8% among 210,000; note: % of control where 0% means no effect; nearly all actives have a fitted effect of over 55% in size
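HEK293 cells carry an SMN2 […]–luciferase reporter in which exon 7 inclusion puts luciferase in frame. Cells were plated 10-12 h before compound addition, then incubated 30-36 h at 37C. ONE-Glo luminescence was read; sodium butyrate at 4.5 mM final served as control.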
NPC1 prom act = activators of NPC1 promoter; Potency, µM (top dose mostly 9.22 µM), inactives show at the highest dose activation, actives largely listed as activators; AID 485313; hit rate 2.4% among 320,000; Huh7 NPC1 promoter luciferase reporter, 24 h; note: % of control where 0% means no effect; nearly all actives have a fitted effect of over 60% in size
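Huh7 cells stably carrying NPC1 promoter–luciferase, plated in Opti-MEM with 10% FBS for 2 h, were exposed to compound in DMSO for 24 h at 37 °C; luciferase reagent was added for 10 min and luminescence read.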
FLuc counter = counter-screen for miR-21 project: firefly luciferase inhibitors or activators | P08659 | purified FLuc, Km substrates, luminescence inhibition | Potency, µM (highest dose often 57.5 µM), for inactives: top-dose activity change, negative = inhibition, usual class: inhibitors | hit rate 6.9% among 360,000 | AID 588342;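 note: plate controls were vehicle for no effect and reference inhibitor for full effect; nearly all actives have a fitted effect of over 55% in size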
Target sequence (P08659 whole entry, looked up): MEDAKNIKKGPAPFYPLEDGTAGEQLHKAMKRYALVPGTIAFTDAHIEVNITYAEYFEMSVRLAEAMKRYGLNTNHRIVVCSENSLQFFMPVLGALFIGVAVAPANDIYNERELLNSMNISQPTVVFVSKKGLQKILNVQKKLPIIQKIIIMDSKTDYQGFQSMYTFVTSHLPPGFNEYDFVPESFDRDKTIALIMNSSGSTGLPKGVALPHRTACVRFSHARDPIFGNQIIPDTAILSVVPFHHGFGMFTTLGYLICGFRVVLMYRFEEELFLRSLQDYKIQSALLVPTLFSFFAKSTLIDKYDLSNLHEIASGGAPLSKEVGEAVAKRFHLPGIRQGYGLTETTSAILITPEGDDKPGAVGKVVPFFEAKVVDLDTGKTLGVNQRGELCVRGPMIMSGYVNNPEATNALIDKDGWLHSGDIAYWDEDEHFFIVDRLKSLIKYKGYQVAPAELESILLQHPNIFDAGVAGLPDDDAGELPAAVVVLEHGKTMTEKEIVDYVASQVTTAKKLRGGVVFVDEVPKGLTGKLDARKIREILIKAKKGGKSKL
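Purified P. pyralis luciferase (10nM final) with 10uM D-luciferin and 10uM ATP (Km levels) in 50mM Tris acetate pH 7.5, 10mM Mg acetate, 0.01% Tween-20, 0.05% BSA; qHTS 6-point titration, ~60 µM downward; luminescence read.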
Numbers without * were called inactive; ? = inconclusive; . = no result shown; [ ] = dose if it differs, or a comment. Shown are actives, neighbours in structure and some others; about 7.3% of the full set was active somewhere. Calls come from the whole dose curve; as a rule, active = well fitted curve in the direction sought with a large enough effect; inconclusive = small, poorly fitted or top-dose-only effect, or another doubt; inactive = no such curve, though single readings can be large; an effect the other way counts as inactive or inconclusive. Potency is the fitted concentration of half-maximal effect.

SMILES	Luc counter	Rab9 prom act	ELG1 genotoxic	SMN2 splice up	NPC1 prom act	FLuc counter
Cc1ccc(C)c(N2CCN(C(=O)c3cc(C)nc4c3c(C)nn4-c3cccc(F)c3)CC2)c1	.	.	.	.	.	1%
COc1ccsc1NC(=O)OCc1ccc(Cl)cc1	.	28%	?	.	29%	?
CCOC(=O)c1sc2nc3c(SCC(=O)O)cc(C(=O)c4ccccc4O)cn3c(=O)c2c1C	-10%	13%	2%	19%	18%	2.4µM*
C=CCNC(=S)Nc1sc2c(c1C(N)=O)CCCC2	.	10%	2%	.	14%	15µM*
CCCNC(=O)c1ccc(COc2ccc(C)cc2)o1	.	-2%	1%	.	2%	-11%
Cc1cccc2sc(NNC(=O)c3cc(=O)c4ccccc4o3)nc12	.	?	?	.	?	4.8µM*
O=[N+]([O-])c1ccc(O)c(/C=N/n2cnc3ccccc32)c1	2%	-3%	-10%	-48%	6%	27µM*
C(=N\Nc1nc2ccccc2[nH]1)/c1cccc2nccnc12	.	-4%	?	.	-5%	?
CCCCn1c(=O)c2oc3ccccc3c2n(CC(=O)Nc2cccc(Cl)c2)c1=O	.	.	.	.	.	-4%
Cc1ccc(NC(=O)c2ccccc2OCC(=O)c2ccccc2)cc1	-4%	0%	13%	24%	0%	13µM*
Cc1cccc(NC(=O)c2cc(S(=O)(=O)N3CCc4ccccc43)ccc2F)c1C	.	.	.	.	.	-5%
COc1ccc(N(C(=O)COc2c(C)cccc2C)S(=O)(=O)c2ccc(Cl)cc2)cc1	.	.	.	-9%	.	1%
COc1ccc(CCCn2ncc3c2nc(N)n2nc(-c4ccco4)nc32)cc1	1%[39.9 µM]	.	.	.	.	.
O=S1(=O)NC2c3ccccc3CC2O1 (stereo unspecified)	.	0%	-4%	.	1%	-9%
CC(C)C(=O)c1cc2c(cc1NC(=O)c1ccccc1F)OCCO2	.	.	.	.	.	4%
C/C(=N\NC(=O)c1ccc(O)cc1)c1ccc(N2CCOCC2)cc1	.	4%	4%	.	9%	?
CC(=O)Nc1ccc(NC(=O)c2cc(-c3cc(C)c(C)cc3O)n[nH]2)cc1	.	23%	-15%	.	11%	-13%
Cn1cnnc1SCC(=O)Nc1ccc(OCc2ccccc2)cc1	-3%	?	16%	?	21%	15µM*
Cc1cc(OCC(=O)Nc2ccncc2)c(C)cc1Br	-8%	-3%	0%	14%	1%	?
COc1cc(O)c2c(=O)c(O)c(-c3ccc(O)c(O)c3)oc2c1	-3%	.	.	-3%	.	.
COCCNC(=S)NNC(=O)c1cc(-c2cccnc2)nc2ccccc12	.	0%	1%	.	-2%	8.5µM*
CC1(C)CC(/C=C/c2ccccc2)=Nc2ccccc2N1	.	?	15%	.	?	4.3µM*
COc1ccccc1NC(=O)Nc1nc2ccc(S(N)(=O)=O)cc2s1	.	4µM*	?	.	?	?
CSc1ccc(C2C(C#N)=C(N)N(c3ccccc3)C3=C2C(=O)CCC3)cc1 (stereo unspecified)	0%	0%	-1%	26%	-5%	-1%[2.3 µM]
COc1ccc(-c2ccc(-c3nnn(CC(=O)N4CCOCC4)n3)cc2)cc1	0%	2.8µM*	?	?	3.2µM*	0.38µM*
SMILES	Luc counter	Rab9 prom act	ELG1 genotoxic	SMN2 splice up	NPC1 prom act	FLuc counter
COc1ccc(C(=O)Nc2ccc(S(=O)(=O)Nc3onc(C)c3C)cc2)cc1	2%	-6%	3%	3%	0%	21µM*
CCCCOC(=O)c1ccc(NC(=O)c2nn(C)cc2Br)cc1	-1%	5%	21%	9%	7%	21µM*
O=C(O)c1ccccc1OCc1ccccc1Br	2%	-1%	-4%	10%	-1%	-14%
COc1cc(/C=N/Nc2nc3ccccc3o2)cc(OC)c1O	-1%	8%	15%	-6%	1%	15µM*
O=C(Cn1c(=O)nc(-c2ccccc2)c2ccccc21)NCCc1ccccc1	.	.	.	.	.	5%
CC(=O)Nc1ccc(-c2csc(NC(=O)C3=COCCO3)n2)cc1	.	?	1%	.	30%	-17%
O=C(Nc1ccccc1)Nc1ccc(F)c([N+](=O)[O-])c1	-5%	-4%	-6%	-47%	-3%	17µM*
CCCOc1ccc(C(CC(=O)O)NC(=O)c2sc3ccccc3c2Cl)cc1 (stereo unspecified)	4%	20%	2%	.	-1%	15µM*
Cc1cc2c(cc1S(=O)(=O)N(CCN(C)C)Cc1ccccc1)OCC(=O)N2	.	.	.	.	.	-2%
Cc1cc(/C=C2\SC(=S)N(Cc3ccco3)C2=O)c(C)n1-c1cccnc1	-1%	?	?	5%	?	4.8µM*
COc1ccc(NC(=O)Cn2c(=O)n(-c3ccc(Cl)cc3)c(=O)c3c(C)c(C(=O)N(C)C)sc32)cc1Cl	.	.	.	.	.	3%
CCc1ccc2nc(/N=C(\N)NC(=O)c3ccccc3)nc(C)c2c1	.	?	4%	.	23%	6µM*
CC(=O)Nc1ccc(C(=O)COC(=O)Cc2ccsc2)c(F)c1	.	.	1%	.	.	.
c1ccc2c(c1)NC1(CCCC1)n1c-2nc2ccccc21	-5%	2%	2%	11%	29%	19µM*
C=CCOC(=O)COc1ccc2c(C)c(CC)c(=O)oc2c1	1%	-3%	-1%	29%	5%	12µM*
CC1=C(c2ccc(C)cc2)S(=O)(=O)NC1=NCc1cccc(F)c1	.	.	.	.	.	-9%
COc1ccc2nc(NC(=O)c3cc(=O)c4cc(C)c(C)cc4o3)sc2c1	.	.	.	0%	.	-14%
Cc1nnc(SCc2nc(-c3ccc(Cl)cc3)no2)n1-c1ccc(F)cc1	.	.	.	11%	.	-10%
COc1ccccc1-c1cc(C(=O)N2CCN(c3ccc(F)cc3)CC2)no1	2%	-1%	-4%	-18%	1%	-17%
Cc1ccc2c(c1)N=C(c1ccc(F)cc1)CO2	?	3.2µM*	?	16%	4µM*	4.3µM*
Cc1c(NC(=O)c2ccc(NC(=O)C3CC3)cc2)cccc1C(=O)O	.	7%	-2%	.	0%	15µM*
COc1cccc(NC(=O)C(=O)NCc2ccncc2)c1	-16%	?	?	13µM*	2%	19µM*
COc1cc(NC(=O)CCc2nc3cccnc3n2Cc2cccs2)cc(OC)c1OC	.	.	.	-8%	.	-11%
Cc1ccc(C)c(N2CCN(C(=O)CCC(=O)Nc3ccc4nc(N5CCCCC5)cc(C)c4c3)CC2)c1	.	.	.	10%	.	?
CCn1c(SCC(=O)Nc2nc(-c3ccc(C)cc3)cs2)nnc1-c1ccccc1O	2%	-18%	0%	-100%	-8%	?
Cc1occc1C(=O)O/N=C(\N)c1ccccc1	.	0.45µM*	?	.	0.45µM*	1.9µM*
O=C(/C=C/c1cccc2ccccc12)N1CCOCC1	.	?	?	.	?	15µM*

Bioassay records as filed in PubChem.
